Results taken from PubChem BioAssay (NCATS).
Records with an inconclusive call do not appear. Active and inactive are the calls of the source. The call rests on the fitted dose curve; in most records, active means well fitted curve in the direction sought with a large enough effect in the signal ratio; inconclusive means small, poorly fitted or top-dose-only effect, or effect the other way, or a change in a side signal; inactive means no such curve, though single readings can be large or run the other way; the % refers to the signal ratio.

Test: qHTS Assay for Modulators of Human Peripheral Myelin Protein 22 (PMP22) Expression/Activity (AID 1967)
Conditions: Cell-based PMP22 reporter, dual-color luciferase ratio, 0% = compound-free control cells, mouse Pmp22 promoter in mouse Schwann cells; series mostly up to 115 µM
Procedure, shortened: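 Mouse MSC80 Schwann line, Pmp22 promoter–CBG68 reporter, EF-alpha–CBR internal control. 24h compound exposure, 37 °C/5% CO2, DMEM + 10% FBS. Readout: corrected green/red luminescence ratio, normalized to untreated cells; concentration-response curves fitted and classified.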

**Q.** Which outcome does the source give for `NC/C=C\C(=O)O` here?
**A.** Its outcome is “inactive”.

**Q.** With `COc1ccc2c(c1)CCC1C2CC[C@@]2(C)C1CC[C@@H]2NCCCCCCN1C(=O)C=CC1=O` (some centres not stated) as the compound, how does the outcome read?
**A.** The outcome was “inactive”.

**Q.** For `O=[N+]([O-])c1cccc2c(Br)[nH]nc12`, which outcome is on record?
**A.** Its outcome is “inactive”.

**Q.** For `CSC(=N)N`, which outcome is on record?
**A.** The outcome was “inactive”.

**Q.** For `NCCC1CCCC(CCN)N1` (configuration not stated), which outcome is on record?
**A.** The outcome was “inactive”.

**Q.** With `OC[C@H]1NC[C@@H](O)[C@@H]1O` as the compound, how does the outcome read?
**A.** The outcome was “inactive”.

**Q.** For `O=C(O)[C@H]1NCCC[C@H]1C(=O)O`, which outcome is on record?
**A.** The outcome was “inactive”.

**Q.** For `CC(C)NCC(O)COc1ccc(CC(N)=O)cc1` (configuration not stated), which outcome is on record?
**A.** The outcome was “inactive”.

**Q.** With `CCN(CC)CCOC(=O)c1cc(Cl)c(N)cc1OC` as the compound, how does the outcome read?
**A.** Its outcome is “inactive”.

**Q.** Which outcome does the source give for `CC(C)C[C@H](NC(=O)C1OC1C(=O)O)C(=O)NCCCCN=C(N)N` (some centres not stated) here?
**A.** Its outcome is “inactive”.

**Q.** With `OCC1NCC(O)C(O)C1O` (configuration not stated) as the compound, how does the outcome read?
**A.** The outcome was “inactive”.

**Q.** With `C#CCn1c(=O)c2c(ncn2C)n(C)c1=O` as the compound, how does the outcome read?
**A.** The outcome was “inactive”.

**Q.** Which outcome does the source give for `O=C(O)C1=CCCNC1` here?
**A.** Its outcome is “inactive”.

**Q.** For `N=C(N)c1ccc(N)cc1`, which outcome is on record?
**A.** Its outcome is “inactive”.

**Q.** With `C[C@@]1(C2CCCC2)Cc2cc(OCC(=O)O)c(Cl)c(Cl)c2C1=O` as the compound, how does the outcome read?
**A.** The outcome was “inactive”.

**Q.** With `O=C(O)C1=CCNCC1` as the compound, how does the outcome read?
**A.** Its outcome is “inactive”.

**Q.** Which outcome does the source give for `CC[N+](CC)(CC)CC(=O)Nc1c(C)cccc1C` here?
**A.** The outcome was “inactive”.

**Q.** Which outcome does the source give for `CC(=O)C(C)=O` here?
**A.** Its outcome is “inactive”.

**Q.** With `CNc1cc(NS(=O)(=O)c2ccc(N)cc2)nc(NC)n1` as the compound, how does the outcome read?
**A.** The outcome was “inactive”.

**Q.** With `NC1(C(=O)O)CCCCC1` as the compound, how does the outcome read?
**A.** The outcome was “inactive”.

**Q.** For `CO/N=C(\C(=O)N[C@@H]1C(=O)N2C(C(=O)O)=C(CSc3nc(=O)c(O)nn3C)CSC12)c1csc(N)n1` (some centres not stated), which outcome is on record?
**A.** The outcome was “inactive”.

**Q.** Which outcome does the source give for `NCCS(=O)O` here?
**A.** The outcome was “inactive”.

**Q.** For `N[C@@H](Cc1ccc(O)c(I)c1)C(=O)O`, which outcome is on record?
**A.** The outcome was “inactive”.

**Q.** Which outcome does the source give for `O=C(O)CCC(=O)N1CCCC1C(=O)O` (configuration not stated) here?
**A.** The outcome was “inactive”.

**Q.** Which outcome does the source give for `NCC(O)(CS(=O)(=O)O)c1ccc(Cl)cc1` (configuration not stated) here?
**A.** Its outcome is “inactive”.

**Q.** Which outcome does the source give for `CC(C)(C)NCC(O)COc1cccc2[nH]c(=O)[nH]c12` (configuration not stated) here?
**A.** Its outcome is “inactive”.

**Q.** Which outcome does the source give for `NC1CONC1=O` (configuration not stated) here?
**A.** The outcome was “inactive”.

**Q.** With `O=C(O)c1cccnc1C(=O)O` as the compound, how does the outcome read?
**A.** The outcome was “inactive”.

**Q.** Which outcome does the source give for `CCCCCCCCCCCCCCCCCCOC[C@H](COP(=O)([O-])OCC[N+](C)(C)C)OC` here?
**A.** The outcome was “inactive”.

**Q.** Which outcome does the source give for `COc1ccc(-c2ccc(N)[n+](CCCC(=O)O)n2)cc1` here?
**A.** The outcome was “inactive”.

**Q.** Which outcome does the source give for `CC(N)=NCCCC[C@@H](N)C(=O)O` here?
**A.** Its outcome is “inactive”.

**Q.** With `C=C(C)C1CC=C(C(=O)O)CC1` (configuration not stated) as the compound, how does the outcome read?
**A.** Its outcome is “inactive”.

**Q.** For `CN[C@H](CC(=O)O)C(=O)O`, which outcome is on record?
**A.** Its outcome is “inactive”.

**Q.** For `C[C@@H](NCCc1ccc(O)cc1)[C@@H](O)c1ccc(O)cc1`, which outcome is on record?
**A.** The outcome was “inactive”.

**Q.** Which outcome does the source give for `CNc1ncnc2c1ncn2[C@H]1C[C@H](OP(=O)(O)O)[C@@H](COP(=O)(O)O)O1` here?
**A.** The outcome was “inactive”.

**Q.** Which outcome does the source give for `COc1cc(CC(=O)O)ccc1O` here?
**A.** The outcome was “inactive”.

**Q.** For `NC1(C(=O)O)CCc2cc(C(=O)O)ccc21` (configuration not stated), which outcome is on record?
**A.** The outcome was “inactive”.
